Inconclusive results are not listed. Entries that show only a call come without a potency. A number with no mark means an inactive call. Calls of active or inactive are those of the source. Calls follow the shape of the dose curve; as a rule, active = well fitted curve in the direction sought with a large enough effect; inconclusive = small, poorly fitted or top-dose-only effect, or another doubt; inactive = no such curve, though single readings can be large; an effect the other way counts as inactive or inconclusive.
Columns and labels:
[1] = molecular target: Rap guanine nucleotide exchange factor 3 (Homo sapiens) (UniProt O95398); assay: Confirmatory qHTS for agonist of cAMP-regulated guanine nucleotide exchange factor 3 (EPAC1) (AID 1645881); also: nearly all actives have a fitted effect of over 75% in size; also: potency is read from the fitted curve at half-maximal effect;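 as to activation: EPAC1 catalysed release of BODIPY-GDP from Rap1B seen as fluorescence loss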
Chain of Rap guanine nucleotide exchange factor 3 (Homo sapiens) (O95398 whole entry, looked up): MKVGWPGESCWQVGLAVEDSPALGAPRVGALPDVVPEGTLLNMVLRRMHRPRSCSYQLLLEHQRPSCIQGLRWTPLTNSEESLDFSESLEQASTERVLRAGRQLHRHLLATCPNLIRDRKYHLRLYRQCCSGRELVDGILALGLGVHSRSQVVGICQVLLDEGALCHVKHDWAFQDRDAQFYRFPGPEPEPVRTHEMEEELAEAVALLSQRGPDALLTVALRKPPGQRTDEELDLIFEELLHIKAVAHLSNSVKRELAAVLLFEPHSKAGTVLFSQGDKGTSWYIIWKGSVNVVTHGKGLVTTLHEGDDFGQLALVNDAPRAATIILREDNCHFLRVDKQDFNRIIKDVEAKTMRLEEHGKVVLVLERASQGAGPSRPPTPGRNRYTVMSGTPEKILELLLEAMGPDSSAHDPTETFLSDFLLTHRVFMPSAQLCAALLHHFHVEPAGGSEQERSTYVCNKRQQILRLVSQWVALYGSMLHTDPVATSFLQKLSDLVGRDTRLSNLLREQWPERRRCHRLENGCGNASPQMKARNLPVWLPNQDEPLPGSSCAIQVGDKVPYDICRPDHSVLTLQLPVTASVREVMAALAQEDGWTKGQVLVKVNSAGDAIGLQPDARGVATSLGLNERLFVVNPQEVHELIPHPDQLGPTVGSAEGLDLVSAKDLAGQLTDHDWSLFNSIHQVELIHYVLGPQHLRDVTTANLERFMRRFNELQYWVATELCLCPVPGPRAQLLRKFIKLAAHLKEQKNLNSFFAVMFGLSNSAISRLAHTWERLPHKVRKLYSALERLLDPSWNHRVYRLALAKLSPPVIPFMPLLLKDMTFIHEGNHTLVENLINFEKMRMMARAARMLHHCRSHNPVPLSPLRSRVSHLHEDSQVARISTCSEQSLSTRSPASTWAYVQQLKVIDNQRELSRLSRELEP

[2] = molecular target: Rap guanine nucleotide exchange factor 4 (Homo sapiens) (UniProt Q8WZA2); assay: Confirmatory qHTS for agonist of cAMP-regulated guanine nucleotide exchange factor 4 (EPAC2) (AID 1645884);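 also: nucleotide exchange releases bodipy-GDP from Rap1 and this lowers its fluorescence; nearly all actives have a fitted effect of over 65% in size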
Chain of Rap guanine nucleotide exchange factor 4 (Homo sapiens) (Q8WZA2 whole entry, looked up): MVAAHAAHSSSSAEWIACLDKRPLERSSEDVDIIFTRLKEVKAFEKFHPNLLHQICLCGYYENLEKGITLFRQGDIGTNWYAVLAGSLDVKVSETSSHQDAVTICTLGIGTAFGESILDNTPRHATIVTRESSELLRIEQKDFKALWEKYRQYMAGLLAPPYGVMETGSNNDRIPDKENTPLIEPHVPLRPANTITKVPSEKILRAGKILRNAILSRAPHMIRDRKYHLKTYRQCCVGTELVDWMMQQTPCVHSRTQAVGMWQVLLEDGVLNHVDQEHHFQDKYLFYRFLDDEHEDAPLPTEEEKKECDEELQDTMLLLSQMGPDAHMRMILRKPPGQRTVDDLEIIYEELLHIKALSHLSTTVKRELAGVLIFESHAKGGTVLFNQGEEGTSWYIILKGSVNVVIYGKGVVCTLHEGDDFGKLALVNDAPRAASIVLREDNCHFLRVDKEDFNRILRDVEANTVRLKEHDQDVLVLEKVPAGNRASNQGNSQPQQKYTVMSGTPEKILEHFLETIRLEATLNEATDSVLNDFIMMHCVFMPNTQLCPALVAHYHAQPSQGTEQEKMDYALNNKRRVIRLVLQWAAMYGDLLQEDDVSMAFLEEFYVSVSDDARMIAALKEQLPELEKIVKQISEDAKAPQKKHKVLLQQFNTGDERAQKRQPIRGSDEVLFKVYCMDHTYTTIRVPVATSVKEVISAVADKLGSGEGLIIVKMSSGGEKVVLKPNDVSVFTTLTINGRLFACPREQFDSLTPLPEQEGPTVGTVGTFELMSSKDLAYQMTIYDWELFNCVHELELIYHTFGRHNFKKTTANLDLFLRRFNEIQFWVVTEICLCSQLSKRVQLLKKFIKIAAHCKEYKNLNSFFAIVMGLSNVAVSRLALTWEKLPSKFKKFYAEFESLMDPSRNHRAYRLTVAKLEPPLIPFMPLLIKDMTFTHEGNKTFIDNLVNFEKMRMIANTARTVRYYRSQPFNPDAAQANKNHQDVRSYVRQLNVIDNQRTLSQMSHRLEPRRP

[3] = molecular target: Rap guanine nucleotide exchange factor 4 (Homo sapiens) (UniProt Q8WZA2); assay: Confirmatory qHTS for antagonist of cAMP-regulated guanine nucleotide exchange factor 4 (EPAC2) (AID 1645885); also: nearly all actives have a fitted effect of over 25% in size
[4] = molecular target: Rap guanine nucleotide exchange factor 3 (Homo sapiens) (UniProt O95398); assay: Counterscreen qHTS for antagonist of cAMP-regulated guanine nucleotide exchange factor 3 (EPAC1) (AID 1645888);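 also: fluorescence loss as bound BODIPY-GDP is released from Rap1B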
How it was run: (§1)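 Measured: fluorescence of BODIPY-GDP bound to Rap1B, which falls as exchange proceeds. Conditions include 50 uM competing GDP, 5 and 30 min reads, and a later cAMP challenge for antagonist detection.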

[5] = molecular target: Rap guanine nucleotide exchange factor 3 (Homo sapiens) (UniProt O95398); assay: Counterscreen qHTS for agonist of cAMP-regulated guanine nucleotide exchange factor 3 (EPAC1) (AID 1645889); also: nearly all actives have a fitted effect of over 40% in size
How it was run: as §1

Structure (SMILES): CCOc1ccc(NC(=O)CN(C)S(=O)(=O)c2ccc(-c3ccc(=O)[nH]n3)s2)cc1
- Potency [1]: 100 µM (active)
- Potency [2]: inactive
- Potency [3]: inactive
- Potency [4]: inactive
- Potency [5]: inactive

Structure (SMILES): COc1ccc(OC)c(CCNC(=O)c2ccc(CS(=O)(=O)c3ccc(Br)cc3)o2)c1
- Potency [1]: inactive
- Potency [2]: inactive
- Potency [3]: inactive
- Potency [4]: inactive
- Potency [5]: inactive

Structure (SMILES): Cc1ccc(-c2nn(-c3ccccc3)cc2C=C2SC(=S)N(CCS(=O)(=O)O)C2=O)cc1
- Potency [1]: inactive
- activation [2]: 6.87% [at 17.1 µM, percent relative to cAMP agonist control]
- Potency [3]: inactive
- activity change, negative = inhibition [4]: -16.5% [at 30.8 µM]
- activation [5]: 28% [at 30.8 µM]

Structure (SMILES): COc1ccc(C(CNC(=O)c2cccc(S(=O)(=O)Nc3ccc(C)cc3)c2)N2CCOCC2)cc1 (stereo unspecified)
- Potency [1]: inactive
- Potency [2]: inactive
- Potency [3]: inactive
- Potency [4]: inactive
- Potency [5]: inactive

Structure (SMILES): CCc1nnc(NS(=O)(=O)c2ccc(N/C=C\C(=O)c3ccc4ccccc4c3)cc2)s1
- Potency [1]: inactive
- activation [2]: 1.49% [at 17.1 µM, percent relative to cAMP agonist control]
- Potency [3]: inactive
- activity change, negative = inhibition [4]: -10.2% [at 30.8 µM]
- activation [5]: 3.82% [at 30.8 µM]

Structure (SMILES): N#Cc1c(SCC(=O)Nc2cccc(C(F)(F)F)c2)sc2c(O)cc(=O)[nH]c12
- Potency [1]: inactive
- activation [2]: 0% [at 17.1 µM, percent relative to cAMP agonist control]
- Potency [3]: inactive
- activity change, negative = inhibition [4]: -10.8% [at 30.8 µM]
- activation [5]: 17.2% [at 30.8 µM]

Structure (SMILES): CCN(c1ccccc1)S(=O)(=O)c1ccc(C(=O)Nc2ccncc2)cc1
- Potency [1]: inactive
- activation [2]: -2.02% [at 17.1 µM, percent relative to cAMP agonist control]
- Potency [3]: inactive
- activity change, negative = inhibition [4]: -7.46% [at 30.8 µM]
- activation [5]: 15% [at 30.8 µM]

Structure (SMILES): COc1ccc(NC(=O)CN(C)C(=O)c2cc(-c3ccco3)nc3ccccc23)cc1
- Potency [1]: inactive
- Potency [2]: inactive
- Potency [3]: inactive
- Potency [4]: inactive

Structure (SMILES): COc1ccc(/C=N/NC(=O)c2[nH]c3ccc(Br)cc3c2-c2ccccc2)c(C(=O)O)c1OC
- Potency [1]: inactive
- activation [2]: 2.8% [at 17.1 µM, percent relative to cAMP agonist control]
- Potency [3]: inactive
- activity change, negative = inhibition [4]: 0.744% [at 30.8 µM]

Structure (SMILES): CCc1cc(-c2n[nH]c(C)c2-c2nc(C)cs2)c(O)cc1OC
- Potency [1]: inactive
- activation [2]: 5.22% [at 17.1 µM, percent relative to cAMP agonist control]
- Potency [3]: inactive
- activity change, negative = inhibition [4]: -17% [at 30.8 µM]
- activation [5]: 34.8% [at 30.8 µM]

Structure (SMILES): CCOC(=O)C1=C(N)Oc2cc(O)ccc2C1c1ccccc1 (stereo unspecified)
- Potency [1]: inactive
- activation [2]: -4.25% [at 17.1 µM, percent relative to cAMP agonist control]
- Potency [3]: inactive
- activity change, negative = inhibition [4]: -7.53% [at 30.8 µM]
- activation [5]: 10.8% [at 30.8 µM]

Structure (SMILES): CCCCN1CC(c2nc3ccccc3n2CCCCOc2cc(C)ccc2C)CC1=O (stereo unspecified)
- Potency [1]: inactive
- Potency [2]: inactive
- Potency [3]: inactive
- Potency [4]: inactive

Structure (SMILES): CC1=C(C(=O)OC2CCCCCC2)C(c2c(Cl)cccc2Cl)CC(=O)N1 (stereo unspecified)
- Potency [1]: inactive
- Potency [2]: inactive
- Potency [3]: inactive
- Potency [4]: inactive
- Potency [5]: inactive

Structure (SMILES): O=C1NC(=O)/C(=C/c2ccc(-c3cc(C(=O)O)ccc3Cl)o2)S1
- Potency [1]: inactive
- activation [2]: 7.65% [at 17.1 µM, percent relative to cAMP agonist control]
- Potency [3]: inactive
- activity change, negative = inhibition [4]: 4.91% [at 30.8 µM]
- activation [5]: 8.4% [at 30.8 µM]

Structure (SMILES): CC(C)(C)C(=O)NC(Nc1cccc2cccnc12)C(Cl)(Cl)Cl (stereo unspecified)
- Potency [1]: inactive
- activation [2]: 7.17% [at 17.1 µM, percent relative to cAMP agonist control]
- Potency [3]: inactive
- activity change, negative = inhibition [4]: -6% [at 30.8 µM]

Structure (SMILES): O=C(O)CN1C(=O)/C(=C\c2cc([N+](=O)[O-])ccc2OCc2ccccc2Cl)SC1=S
- Potency [1]: inactive
- activation [2]: 2.47% [at 17.1 µM, percent relative to cAMP agonist control]
- Potency [3]: inactive
- activity change, negative = inhibition [4]: -20.4% [at 30.8 µM]
- activation [5]: 29.5% [at 30.8 µM]

Structure (SMILES): O=C(Nc1nc(-c2cc(F)ccc2F)cs1)C1=COCCO1
- Potency [1]: inactive
- Potency [2]: inactive
- Potency [3]: inactive
- Potency [4]: inactive
- Potency [5]: inactive

Structure (SMILES): CC(=Cc1ccccc1)C=C1SC(=S)N(CCCC(=O)Nc2ccc(C(=O)O)cc2)C1=O
- Potency [1]: inactive
- Potency [2]: inactive
- Potency [3]: inactive
- Potency [4]: inactive
- Potency [5]: inactive

Structure (SMILES): O=C(NCc1ccco1)c1c2c(nc3ccccc13)CCC2
- Potency [1]: inactive
- activation [2]: 6.94% [at 17.1 µM, percent relative to cAMP agonist control]
- Potency [3]: inactive
- activity change, negative = inhibition [4]: -4.49% [at 30.8 µM]
- activation [5]: 26.4% [at 30.8 µM]

Structure (SMILES): COc1ccc(/C=N/NC(=O)c2cc(C(C)(C)C)[nH]n2)cc1COc1ccc(F)cc1F
- Potency [1]: inactive
- activation [2]: 3.4% [at 17.1 µM, percent relative to cAMP agonist control]
- Potency [3]: inactive
- activity change, negative = inhibition [4]: -14.1% [at 30.8 µM]
- activation [5]: 19.8% [at 30.8 µM]
